Experimental data taken from PubChem BioAssay (EPA / NIEHS).
Records with an inconclusive call do not appear. Activity calls are given as the source filed them. How the source made its calls, unless noted: active means hit-call score of the fitted dose curve at least 0.9, where 1 is the maximum; inconclusive means response in the unintended direction; inactive means score below 0.9.

Assays:
[1] = molecular target: human Peroxisome Proliferator-activated Receptor delta (PPARd), PPARD (gene 5467) (UniProt Q03181); experiment: ATG_PPARd_TRANS: Attagene TRANS-FACTORIAL HepG2 Assay for human Peroxisome Proliferator-activated Receptor delta (PPARd) (AID 2283002)
human Peroxisome Proliferator-activated Receptor delta (PPARd), PPARD (gene 5467), sequence (Q03181 whole entry, looked up, the tested form may be a part): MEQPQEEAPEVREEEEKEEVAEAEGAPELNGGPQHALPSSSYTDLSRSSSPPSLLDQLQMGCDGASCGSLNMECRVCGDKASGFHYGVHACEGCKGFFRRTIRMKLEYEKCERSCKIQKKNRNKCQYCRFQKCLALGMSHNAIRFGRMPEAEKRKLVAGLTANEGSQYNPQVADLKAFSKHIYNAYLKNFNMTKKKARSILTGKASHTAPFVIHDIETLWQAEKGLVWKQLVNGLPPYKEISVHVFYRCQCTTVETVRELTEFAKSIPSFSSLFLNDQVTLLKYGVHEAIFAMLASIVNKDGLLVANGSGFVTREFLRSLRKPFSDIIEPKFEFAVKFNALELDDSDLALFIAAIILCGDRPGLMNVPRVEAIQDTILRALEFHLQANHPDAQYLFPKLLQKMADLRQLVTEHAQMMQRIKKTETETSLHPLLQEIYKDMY
How it was run: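 Multiplexed trans-activation format: HepG2 liver cells expressing exogenous NR-Gal4 chimeras and GAL4-UAS reporters were exposed for 24 h. Reporter mRNA was detected by RT-PCR with capillary electrophoresis fluorescence; activity fitted as gain of signal relative to DMSO.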

[2] = molecular target: Nuclear receptor subfamily 1 group I member 2 (Homo sapiens) (UniProt O75469); experiment: ATG_PXR_TRANS: Attagene TRANS-FACTORIAL HepG2 Assay for human Pregnane X Receptor (PXR) (AID 2283008)
Nuclear receptor subfamily 1 group I member 2 (Homo sapiens), sequence (O75469 whole entry, looked up, the tested form may be a part): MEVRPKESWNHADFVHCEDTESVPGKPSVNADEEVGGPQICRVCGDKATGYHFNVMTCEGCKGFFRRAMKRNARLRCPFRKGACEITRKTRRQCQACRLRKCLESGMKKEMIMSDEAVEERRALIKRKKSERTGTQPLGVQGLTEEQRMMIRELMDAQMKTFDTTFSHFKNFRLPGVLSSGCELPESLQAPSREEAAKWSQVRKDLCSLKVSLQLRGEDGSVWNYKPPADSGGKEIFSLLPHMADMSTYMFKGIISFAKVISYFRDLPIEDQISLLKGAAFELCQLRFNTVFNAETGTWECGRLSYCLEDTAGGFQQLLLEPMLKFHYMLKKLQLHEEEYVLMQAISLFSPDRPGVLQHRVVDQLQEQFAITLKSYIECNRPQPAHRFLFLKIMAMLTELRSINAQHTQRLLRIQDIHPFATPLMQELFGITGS
How it was run: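 HepG2 cells transiently transfected with multiple reporter units, here a PXR-GAL4 chimera driving a GAL4-UAS reporter; 24 h compound exposure. Reporter mRNA measured by RT-PCR, FAM labelling and capillary electrophoresis; gain of signal fitted against DMSO baseline.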

[3] = molecular target: human Retinoic Acid Receptor gamma (RARg), RARG (gene 5916) (UniProt P13631); experiment: ATG_RARg_TRANS: Attagene TRANS-FACTORIAL HepG2 Assay for human Retinoic Acid Receptor gamma (RARg) (AID 2283009)
human Retinoic Acid Receptor gamma (RARg), RARG (gene 5916), sequence (P13631 whole entry, looked up): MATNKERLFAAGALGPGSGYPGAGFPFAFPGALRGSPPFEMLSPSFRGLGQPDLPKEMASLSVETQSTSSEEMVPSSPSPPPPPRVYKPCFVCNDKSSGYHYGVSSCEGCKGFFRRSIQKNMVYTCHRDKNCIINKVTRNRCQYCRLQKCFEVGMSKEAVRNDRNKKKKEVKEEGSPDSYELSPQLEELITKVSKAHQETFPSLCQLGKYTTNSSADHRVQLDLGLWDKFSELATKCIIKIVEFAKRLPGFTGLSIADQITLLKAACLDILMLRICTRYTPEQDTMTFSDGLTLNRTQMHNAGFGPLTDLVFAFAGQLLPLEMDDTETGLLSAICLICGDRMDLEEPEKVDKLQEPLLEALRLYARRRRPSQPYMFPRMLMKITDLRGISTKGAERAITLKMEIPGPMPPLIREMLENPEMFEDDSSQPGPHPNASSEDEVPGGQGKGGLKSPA
How it was run: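 Transient transfection of HepG2 with multi-reporter constructs, then 24 h chemical treatment. Total RNA isolated, reverse-transcribed, PCR-amplified, fluorescently labelled and resolved by capillary electrophoresis; activity scored as mRNA induction versus DMSO.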

[4] = molecular target: human RAR-related Orphan Receptor gamma (RORg), RORC (gene 6097) (UniProt P51449); experiment: ATG_RORg_TRANS: Attagene TRANS-FACTORIAL HepG2 Assay for human RAR-related Orphan Receptor gamma (RORg) (AID 2283011)
human RAR-related Orphan Receptor gamma (RORg), RORC (gene 6097), sequence (P51449 whole entry, looked up, the tested form may be a part): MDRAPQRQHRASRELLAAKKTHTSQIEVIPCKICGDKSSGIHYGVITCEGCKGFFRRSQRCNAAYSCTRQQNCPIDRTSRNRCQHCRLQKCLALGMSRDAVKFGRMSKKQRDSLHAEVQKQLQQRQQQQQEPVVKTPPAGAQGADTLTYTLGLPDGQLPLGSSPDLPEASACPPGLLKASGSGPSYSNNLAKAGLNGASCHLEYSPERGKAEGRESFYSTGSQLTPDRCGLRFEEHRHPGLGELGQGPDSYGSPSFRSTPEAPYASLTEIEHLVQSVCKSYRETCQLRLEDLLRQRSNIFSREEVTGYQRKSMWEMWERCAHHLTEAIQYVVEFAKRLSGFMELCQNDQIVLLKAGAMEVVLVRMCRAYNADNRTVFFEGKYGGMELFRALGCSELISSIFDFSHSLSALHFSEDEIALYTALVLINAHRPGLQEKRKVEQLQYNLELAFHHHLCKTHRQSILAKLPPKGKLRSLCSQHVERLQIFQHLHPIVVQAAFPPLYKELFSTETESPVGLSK
How it was run: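 Transient MRTU transfection of HepG2 (TRANS format, exogenous NR-Gal4 chimera). 24 h dosing. Total RNA → oligo(dT) RT → PCR → 6-FAM labelling → HpaI cut → CE. Gain vs DMSO.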

[5] = molecular target: human Thyroid Receptor alpha (THRa1), THRA (gene 7067) (UniProt P10827); experiment: ATG_THRa1_TRANS: Attagene TRANS-FACTORIAL HepG2 Assay for human Thyroid Receptor alpha (THRa1) (AID 2283014)
human Thyroid Receptor alpha (THRa1), THRA (gene 7067), sequence (P10827 whole entry, looked up, the tested form may be a part): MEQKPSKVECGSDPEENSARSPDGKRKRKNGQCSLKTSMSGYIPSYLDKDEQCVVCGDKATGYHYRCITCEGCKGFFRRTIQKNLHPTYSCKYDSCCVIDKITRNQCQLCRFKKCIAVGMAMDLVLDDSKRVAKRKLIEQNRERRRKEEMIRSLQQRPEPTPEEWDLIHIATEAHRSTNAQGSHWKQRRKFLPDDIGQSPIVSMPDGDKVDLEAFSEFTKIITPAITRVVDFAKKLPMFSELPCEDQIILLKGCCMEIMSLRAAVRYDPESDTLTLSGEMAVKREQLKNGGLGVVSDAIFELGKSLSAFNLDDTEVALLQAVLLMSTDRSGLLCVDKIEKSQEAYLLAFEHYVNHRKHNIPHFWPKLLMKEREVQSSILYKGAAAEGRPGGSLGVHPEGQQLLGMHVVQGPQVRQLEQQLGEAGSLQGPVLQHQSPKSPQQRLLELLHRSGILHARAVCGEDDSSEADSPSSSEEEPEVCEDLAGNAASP
How it was run: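 Transient HepG2 transfection, NR-Gal4 chimera driving GAL4-UAS reporters; 24 h compound exposure; total RNA, oligo(dT) RT, PCR, fluorescent primer extension, capillary electrophoresis. Upward direction vs DMSO control.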

[6] = molecular target: human Vitamin D Receptor (VDR), VDR (gene 7421) (UniProt P11473); experiment: ATG_VDR_TRANS: Attagene TRANS-FACTORIAL HepG2 Assay for human Vitamin D Receptor (VDR) (AID 2283022)
human Vitamin D Receptor (VDR), VDR (gene 7421), sequence (P11473 whole entry, looked up, the tested form may be a part): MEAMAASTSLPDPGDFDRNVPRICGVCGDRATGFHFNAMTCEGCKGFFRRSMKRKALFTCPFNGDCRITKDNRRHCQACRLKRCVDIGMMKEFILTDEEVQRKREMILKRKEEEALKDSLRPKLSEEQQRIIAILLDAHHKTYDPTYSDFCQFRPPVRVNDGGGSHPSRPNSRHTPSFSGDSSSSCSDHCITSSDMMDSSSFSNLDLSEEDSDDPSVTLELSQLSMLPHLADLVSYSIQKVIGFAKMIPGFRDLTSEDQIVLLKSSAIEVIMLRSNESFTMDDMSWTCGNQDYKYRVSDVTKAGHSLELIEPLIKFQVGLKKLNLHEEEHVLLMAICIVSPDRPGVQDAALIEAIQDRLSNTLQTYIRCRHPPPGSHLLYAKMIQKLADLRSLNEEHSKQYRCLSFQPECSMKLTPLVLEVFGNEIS
How it was run: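 RT-PCR/capillary electrophoresis read-out of reporter mRNA induction in transiently transfected HepG2; 24 h dosing; chimeric NR-Gal4 (TRANS format); gain-of-signal fit against DMSO baseline.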

[7] = read-out: Intercellular Adhesion Molecule 1 (ICAM1), ICAM1 (gene 3383); experiment: BSK_3C_ICAM1: BioMAP Diversity Plus: 3C Assay for Intercellular Adhesion Molecule 1 (ICAM1) Biomarker Activity (AID 2283003; active means hit-call score of the fitted dose curve at least 0.9, where 1 is the maximum; inactive means score below 0.9); conditions: primary human endothelial cells (HUVEC); actives raise or lower the signal
How it was run: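 ICAM-1 levels measured by ELISA after HUVEC cultures in the 3C system had been dosed for 24 h. Gain or loss of signal relative to DMSO was fitted in both directions.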

[8] = molecular target: Retinoic acid receptor alpha (Homo sapiens) (UniProt P10276); experiment: ATG_RARa_TRANS: Attagene TRANS-FACTORIAL HepG2 Assay for human Retinoic Acid Receptor alpha (RARa) (AID 2283005)
How it was run: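 HepG2 cells transiently transfected with multiple reporter units expressing chimeric RARα-GAL4 fusion, with GAL4-UAS-driven reporters. After 24 h compound exposure, reporter mRNA induction quantified by RT-PCR and capillary electrophoresis with fluorescent labeling; gain-of-signal fitted relative to DMSO control.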

[9] = BSK_3C_Proliferation: Cell Proliferation Assessment in the BioMAP Diversity Plus: 3C Assay (AID 2283006; active means hit-call score of the fitted dose curve at least 0.9, where 1 is the maximum; inactive means score below 0.9;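 on AC50: potency may reflect either rise or fall in cell number versus DMSO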); conditions: primary human endothelial cells (HUVEC)
How it was run: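 Read-out is total protein by SRB absorbance at 560 nm, taken as a proxy for relative cell number. Primary human umbilical vein endothelium cultured below confluence was dosed for 48 h, TCA-fixed and SRB-stained; curves were fitted bidirectionally versus DMSO.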

[10] = molecular target: Peroxisome proliferator-activated receptor gamma (Homo sapiens) (UniProt P37231); experiment: ATG_PPARg_TRANS: Attagene TRANS-FACTORIAL HepG2 Assay for human Peroxisome Proliferator-activated Receptor-gamma (PPARg) (AID 2283007)
How it was run: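 Multiplexed reporter transcription units in HepG2, 24 h dosing, reporter transcripts quantified by fluorescent RT-PCR and capillary electrophoresis. Increase over DMSO scored.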

[11] = molecular target: human RAR-related Orphan Receptor beta (RORb), RORB (gene 6096) (UniProt Q92753); experiment: ATG_RORb_TRANS: Attagene TRANS-FACTORIAL HepG2 Assay for human RAR-related Orphan Receptor beta (RORb) (AID 2283010)
human RAR-related Orphan Receptor beta (RORb), RORB (gene 6096), sequence (Q92753 whole entry, looked up, the tested form may be a part): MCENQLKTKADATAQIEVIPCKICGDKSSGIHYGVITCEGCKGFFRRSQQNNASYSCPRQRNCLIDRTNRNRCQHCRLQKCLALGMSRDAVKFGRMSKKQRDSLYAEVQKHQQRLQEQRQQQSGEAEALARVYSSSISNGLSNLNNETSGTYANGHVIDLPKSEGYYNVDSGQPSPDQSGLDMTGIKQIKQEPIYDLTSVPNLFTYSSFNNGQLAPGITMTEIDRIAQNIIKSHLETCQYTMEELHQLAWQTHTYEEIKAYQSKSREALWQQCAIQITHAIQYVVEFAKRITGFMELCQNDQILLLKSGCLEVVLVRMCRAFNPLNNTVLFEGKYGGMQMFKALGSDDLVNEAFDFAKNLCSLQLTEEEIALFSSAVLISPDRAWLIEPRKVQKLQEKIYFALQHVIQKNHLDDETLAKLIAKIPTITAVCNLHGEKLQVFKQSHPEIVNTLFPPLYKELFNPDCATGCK
How it was run: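 Readout is reporter-gene mRNA induction, detected as fluorescence after RT-PCR and capillary electrophoresis, fitted for gain of signal against DMSO controls. Transiently transfected HepG2 liver cells carrying GAL4-UAS reporter constructs were treated for 24 hours.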

[12] = molecular target: Retinoic acid receptor RXR-alpha (Homo sapiens) (UniProt P19793); experiment: ATG_RXRa_TRANS: Attagene TRANS-FACTORIAL HepG2 Assay for human Retinoid X Receptor alpha (RXRa) (AID 2283012)
Retinoic acid receptor RXR-alpha (Homo sapiens), sequence (P19793 whole entry, looked up, the tested form may be a part): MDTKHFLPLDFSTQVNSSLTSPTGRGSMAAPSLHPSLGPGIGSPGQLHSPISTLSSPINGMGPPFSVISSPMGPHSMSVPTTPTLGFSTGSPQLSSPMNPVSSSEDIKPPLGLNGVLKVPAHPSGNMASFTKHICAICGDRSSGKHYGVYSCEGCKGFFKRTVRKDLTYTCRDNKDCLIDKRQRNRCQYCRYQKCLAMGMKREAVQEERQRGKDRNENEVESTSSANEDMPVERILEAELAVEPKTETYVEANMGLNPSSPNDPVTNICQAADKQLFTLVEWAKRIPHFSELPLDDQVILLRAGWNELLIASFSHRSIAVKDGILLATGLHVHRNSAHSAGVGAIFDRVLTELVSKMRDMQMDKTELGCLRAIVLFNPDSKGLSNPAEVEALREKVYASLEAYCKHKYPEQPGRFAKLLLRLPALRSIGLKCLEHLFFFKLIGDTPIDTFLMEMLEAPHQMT
How it was run: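 Transient transfection of human HepG2 with multiple GAL4-UAS reporter constructs; 24 h compound exposure; total RNA isolated, reverse-transcribed, PCR-amplified, 6-FAM labelled, HpaI-cut, resolved by capillary electrophoresis. Positive-direction fit versus DMSO.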

[13] = molecular target: human Retinoid X Receptor beta (RXRb), RXRB (gene 6257) (UniProt P28702); experiment: ATG_RXRb_TRANS: Attagene TRANS-FACTORIAL HepG2 Assay for human Retinoid X Receptor beta (RXRb) (AID 2283013)
human Retinoid X Receptor beta (RXRb), RXRB (gene 6257), sequence (P28702 whole entry, looked up, the tested form may be a part): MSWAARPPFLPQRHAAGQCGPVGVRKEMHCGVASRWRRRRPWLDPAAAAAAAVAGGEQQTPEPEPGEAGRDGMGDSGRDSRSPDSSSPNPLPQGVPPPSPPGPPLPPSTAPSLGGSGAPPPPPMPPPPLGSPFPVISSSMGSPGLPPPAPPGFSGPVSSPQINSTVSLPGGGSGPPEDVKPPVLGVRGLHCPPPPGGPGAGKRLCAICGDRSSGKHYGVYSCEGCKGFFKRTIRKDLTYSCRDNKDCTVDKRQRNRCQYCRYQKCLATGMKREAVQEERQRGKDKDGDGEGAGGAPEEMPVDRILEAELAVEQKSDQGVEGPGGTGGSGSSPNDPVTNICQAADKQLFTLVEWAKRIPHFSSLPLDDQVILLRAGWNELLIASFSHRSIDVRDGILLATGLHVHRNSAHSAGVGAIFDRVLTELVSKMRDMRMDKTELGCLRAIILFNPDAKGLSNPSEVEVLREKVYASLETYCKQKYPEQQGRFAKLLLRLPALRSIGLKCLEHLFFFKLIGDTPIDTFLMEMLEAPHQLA
How it was run: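 Transfect HepG2 with GAL4-UAS multi-reporter constructs (chimeric NR-Gal4, TRANS format); dose compound 24 h; isolate RNA, RT-PCR, FAM primer extension, HpaI digest; quantify by capillary electrophoresis; positive direction vs DMSO.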

[14] = read-out: E-selectin (Homo sapiens) (UniProt P16581); experiment: BSK_3C_Eselectin: BioMAP Diversity Plus: 3C Assay for Eselectin Biomarker Activity (AID 2283015; active means hit-call score of the fitted dose curve at least 0.9, where 1 is the maximum; inactive means score below 0.9); conditions: primary human endothelial cells (HUVEC); actives raise or lower the signal
How it was run: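 HUVEC, 3C stimulation; compound exposure 24 h; E-selectin by ELISA; gain- or loss-of-signal fitted bidirectionally vs DMSO baseline.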

[15] = read-out: Interleukin-1 alpha (IL1a), IL1A (gene 3552); experiment: BSK_BE3C_IL1a: BioMAP Diversity Plus: BE3C Assay for Interleukin-1 alpha (IL1a) Biomarker Activity (AID 2283016; active means hit-call score of the fitted dose curve at least 0.9, where 1 is the maximum; inactive means score below 0.9); conditions: primary human bronchial epithelial cells; actives raise or lower the signal
How it was run: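 BE3C primary human bronchial epithelium; cpd 24 h; IL-1a by ELISA; bidirectional fit vs DMSO; parallel SRB (0.1% SRB, 10% TCA fix, 560 nm) for cytotoxicity.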

[16] = read-out: Monocyte Chemoattractant Protein-1 (MCP1), CCL2 (gene 6347); experiment: BSK_3C_MCP1: BioMAP Diversity Plus: 3C Assay for Monocyte Chemoattractant Protein-1 (MCP1) Biomarker Activity (AID 2283017; active means hit-call score of the fitted dose curve at least 0.9, where 1 is the maximum; inactive means score below 0.9); conditions: primary human endothelial cells (HUVEC); actives raise or lower the signal
How it was run: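 HUVEC, 3C system; 24 h chemical exposure; MCP-1 by ELISA; bidirectional curve fit vs DMSO baseline.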

[17] = read-out: Human Leukocyte Antigen - DR isotype (HLADR), HLA-DRA (gene 3122); experiment: BSK_3C_HLADR: BioMAP Diversity Plus: 3C Assay for Human Leukocyte Antigen - DR isotype (HLADR) Biomarker Activity (AID 2283019; active means hit-call score of the fitted dose curve at least 0.9, where 1 is the maximum; inactive means score below 0.9); conditions: primary human endothelial cells (HUVEC); actives raise or lower the signal
How it was run: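 HUVEC, 3C stimulation, 24 h post-dose; HLA-DR by ELISA; bidirectional curve fit vs DMSO baseline; gain or loss of signal scored.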

[18] = read-out: Interleukin-8 (IL8), CXCL8 (gene 3576); experiment: BSK_3C_IL8: BioMAP Diversity Plus: 3C Assay for Interleukin-8 (IL8) Biomarker Activity (AID 2283020; active means hit-call score of the fitted dose curve at least 0.9, where 1 is the maximum; inactive means score below 0.9); conditions: primary human endothelial cells (HUVEC); actives raise or lower the signal
How it was run: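 ELISA read-out of IL-8 from human umbilical vein endothelium, measured 24 h after chemical dosing. Activity is expressed relative to DMSO negative control, with both increases and decreases fitted.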

[19] = read-out: Monokine induced gamma interferon (MIG), CXCL9 (gene 4283); experiment: BSK_3C_MIG: BioMAP Diversity Plus: 3C Assay for Monokine induced gamma interferon (MIG) Biomarker Activity (AID 2283021; active means hit-call score of the fitted dose curve at least 0.9, where 1 is the maximum; inactive means score below 0.9;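 on AC50: MIG protein level measured by immunoassay in the treated endothelial cultures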); conditions: primary human endothelial cells (HUVEC); actives raise or lower the signal
How it was run: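 Read-out is ELISA detection of MIG on human umbilical vein endothelial cells, taken 24 h after dosing. Gain or loss of signal was scored relative to DMSO controls using bidirectional curve fitting.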

[20] = read-out: Monocyte Chemoattractant Protein-1 (MCP1), CCL2 (gene 6347); experiment: BSK_4H_MCP1: BioMAP Diversity Plus: 4H Assay for Monocyte Chemoattractant Protein-1 (MCP1) Biomarker Activity (AID 2283018; active means hit-call score of the fitted dose curve at least 0.9, where 1 is the maximum; inactive means score below 0.9); conditions: primary human endothelial cells (HUVEC); actives raise or lower the signal
How it was run: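 ELISA read-out of MCP-1 from human vascular endothelial primary cells taken at 24 hours after compound exposure. Activity was fitted in both directions relative to DMSO, which served as negative control.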

Measured: AC50

E-selectin (Homo sapiens), sequence (P16581 whole entry, looked up): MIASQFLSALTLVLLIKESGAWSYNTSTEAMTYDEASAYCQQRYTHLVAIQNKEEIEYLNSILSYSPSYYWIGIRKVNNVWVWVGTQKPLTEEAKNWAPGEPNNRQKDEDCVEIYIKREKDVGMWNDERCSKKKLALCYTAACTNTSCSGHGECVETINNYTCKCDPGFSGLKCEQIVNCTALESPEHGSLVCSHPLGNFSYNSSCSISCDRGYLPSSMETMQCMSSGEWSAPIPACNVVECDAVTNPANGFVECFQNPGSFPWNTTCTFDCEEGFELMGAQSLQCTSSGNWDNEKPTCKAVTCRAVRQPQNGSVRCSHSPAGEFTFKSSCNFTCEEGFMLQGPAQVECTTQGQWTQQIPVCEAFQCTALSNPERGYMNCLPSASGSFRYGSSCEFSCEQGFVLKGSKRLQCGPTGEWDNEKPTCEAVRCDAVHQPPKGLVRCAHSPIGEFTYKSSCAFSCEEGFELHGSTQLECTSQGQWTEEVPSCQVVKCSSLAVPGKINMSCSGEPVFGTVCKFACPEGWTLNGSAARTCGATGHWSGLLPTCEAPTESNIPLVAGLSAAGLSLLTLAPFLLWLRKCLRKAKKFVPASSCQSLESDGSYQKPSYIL

CCCCC[C@H](O)CC(=O)CCc1ccc(O)c(OC)c1
active: [2] 27.6 µM
inactive: [1] | [3] | [4] | [5] | [6]

CC(C)(C)c1ccc(O)c(C(C)(C)C)c1
active: [7] 15.1 µM | [9] 7.82 µM | [2] 6.59 µM | [12] 7.27 µM | [13] 3.2 µM | [5] 11.1 µM | [14] 10.3 µM | [15] 33.7 µM | [16] 11.7 µM | [17] 8.06 µM | [18] 12.9 µM | [19] 14.7 µM
inactive: [8] | [10] | [3] | [11] | [4] | [6]

CC[C@H](C)[C@@H](C(=O)O)n1sc2ccccc2c1=O
not listed: [1] | [3] | [10] | [11] | [12] | [17]
inactive: all other assays above

COc1ccc([N+](=O)[O-])cc1N
not listed: [1] | [2] | [3] | [6] | [8] | [10] | [11] | [13]
inactive: all other assays above

CCCCCCCCCCCCCCCS(=O)(=O)Oc1ccccc1
active: [2] 1.21 µM
not listed: [1] | [3] | [4] | [8] | [11] | [20]
inactive: all other assays above

CCN(CC)CCNc1ccc(CNC=O)c2sc3ccc(OC)cc3c(=O)c12
active: [7] 30.8 µM | [2] 0.228 µM | [12] 1.85 µM | [13] 0.45 µM | [14] 27.3 µM | [15] 29.3 µM | [16] 19.4 µM | [18] 16.4 µM | [6] 1.47 µM
inactive: [1] | [3] | [11] | [5]
